Screening data deposited in PubChem BioAssay by National Center for Advancing Translational Sciences (NCATS).
POLK inh = inhibitors of human DNA polymerase kappa; purified Pol kappa, fluorescent DNA synthesis assay, 10 min; Potency, µM (top dose mostly 107 µM), usual class: inhibitors; hit rate 0.53% among 400,000; AID 588579
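Inhibition of 10 nM Pol kappa is measured by a fluorescent read-out at 0 and 10 min following addition of 50 nM substrate (final), with a 15-min room-temperature compound preincubation.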
PI5P4K alpha inh = blocks human PI5P4K alpha kinase activity; P48426; PI5P4Kalpha enzyme, ADP-Glo luminescence, 60 min; active compounds read low; max response, %; hit rate 1.2% among 330,000; active means max response of -50% or lower; inconclusive means between -30% and -50%; inactive means -30% or higher; further: value at the top dose of about 77 µM
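qHTS, 1536-well: enzyme/substrate mix, compound by pin tool, 5 microM ATP final; RT 60 min; ADP-Glo reagents 1 (45 min) then 2 (30 min); luminescence.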
Pol beta inh = inhibitors of human DNA polymerase beta; Potency, µM (doses to about 114 µM), actives largely listed as inhibitors; Pol beta primer extension/strand displacement, fluorescence kinetic; P06746; hit rate 1.3% among 340,000
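Reaction started by 50 nM substrate onto compound-treated Pol beta (10 nM, 15 min preincubation, room temperature); plates read at 0 min and 10 min. Normalized concentration-effect data fitted by four-parameter Hill equation.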
Pol eta inh = inhibitors of human DNA polymerase eta. hit rate 1.2% among 390,000. AID 588591. recombinant Pol eta, fluorescent DNA replication assay. Potency, µM (doses to about 114 µM), usual class: inhibitors
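Pol eta at 10 nM preincubated with compounds 15 min at room temperature; reaction started with fluorescent substrate (50 nM final) and read kinetically at 0 and 10 min.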
WRN inhibitor = WRN helicase (human) inhibition. Q14191. WRN helicase unwinding, fluorescent forked duplex, kinetic. Potency, µM (series often up to 114 µM), usual class: inhibitors. hit rate 0.46% among 360,000. AID 651768; further: nearly all actives have a fitted effect of over 55% in size
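Fluorescence dequenching readout, ex 525 nm/em 598 nm, kinetic mode: forked duplex DNA (100 nM final) with adjacent fluorophore and quencher unwound by WRN (20 nM final) with 2 mM ATP. Compound preincubation 15 min, room temperature.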
POLI inh = inhibitors of human DNA polymerase iota | Pol iota fluorescent replication assay, 10 min | Potency, µM (top dose mostly 115 µM), most hits filed as inhibitors | hit rate 1% among 390,000
Target sequence (Q9UNA4 whole entry, looked up): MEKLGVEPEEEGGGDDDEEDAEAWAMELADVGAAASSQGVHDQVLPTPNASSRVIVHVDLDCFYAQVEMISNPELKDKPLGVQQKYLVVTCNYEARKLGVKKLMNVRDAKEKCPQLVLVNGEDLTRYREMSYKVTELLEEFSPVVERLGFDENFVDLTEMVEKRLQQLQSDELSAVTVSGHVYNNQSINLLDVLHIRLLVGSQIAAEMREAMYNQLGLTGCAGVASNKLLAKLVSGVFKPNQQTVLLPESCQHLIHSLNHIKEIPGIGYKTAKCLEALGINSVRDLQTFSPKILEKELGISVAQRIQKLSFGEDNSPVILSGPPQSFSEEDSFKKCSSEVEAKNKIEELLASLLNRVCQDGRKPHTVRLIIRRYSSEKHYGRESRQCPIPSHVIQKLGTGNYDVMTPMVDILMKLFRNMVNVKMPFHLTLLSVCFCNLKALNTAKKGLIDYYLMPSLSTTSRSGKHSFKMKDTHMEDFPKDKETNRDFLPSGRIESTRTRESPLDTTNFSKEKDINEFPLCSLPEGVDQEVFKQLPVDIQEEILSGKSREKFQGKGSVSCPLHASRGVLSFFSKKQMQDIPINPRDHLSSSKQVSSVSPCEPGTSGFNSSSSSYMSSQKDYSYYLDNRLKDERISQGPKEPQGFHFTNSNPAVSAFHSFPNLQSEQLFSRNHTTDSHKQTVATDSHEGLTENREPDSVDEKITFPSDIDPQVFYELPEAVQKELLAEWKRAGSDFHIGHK
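Pol iota at 10 nM preincubated 15 min with compounds at room temperature; reaction started with fluorescent substrate, 50 nM final. Fluorescence read kinetically at 0 and 10 min; buffer-only wells as negative control.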
Of the large screens only hits and unclear results are named; the others gave an inactive call. Compounds with a hit are over-represented: about 2.8% of the library has one in this group of screens. Unless noted, the call rests on the fitted dose curve; in most records, active means well fitted curve in the direction sought with a large enough effect; inconclusive means small, poorly fitted or top-dose-only effect, or another doubt; inactive means no such curve, though single readings can be large; an effect the other way counts as inactive or inconclusive.

Cn1c(=O)n(-c2ccc3c(c2)OCO3)c2nc(-c3ccccc3)nc(C(N)=O)c21	Pol beta inh 6.31µM, Pol eta inh inconclusive (no result: PI5P4K alpha inh, WRN inhibitor)
Fc1ccc(C(c2ccc(F)cc2)N2CCN(CC=Cc3ccccc3)CC2)cc1	none (no result: PI5P4K alpha inh, Pol beta inh, Pol eta inh, WRN inhibitor, POLI inh)
CSCCC(C(=O)OCC(=O)c1ccc(C)c(C)c1)N1C(=O)c2ccccc2C1=O (stereo unspecified)	WRN inhibitor inconclusive
Nc1nc2ccc([N+](=O)[O-])c(N)c2s1	PI5P4K alpha inh -58
Cc1ccccc1S(=O)(=O)NC(=O)C1(C)CCN1C(=O)C(C)(C)c1ccccc1 (stereo unspecified)	none (no result: POLK inh, Pol beta inh, Pol eta inh, POLI inh)
O=S1(=O)NC(CC2=CCCCC2)C2CCCCC2O1 (stereo unspecified)	none
CN1C(=O)/C(=C/c2ccc(O)c([N+](=O)[O-])c2)NC1=S	PI5P4K alpha inh -56
O=C(C[n+]1cc(Br)cc(Br)c1)c1ccc(I)cc1	none (no result: PI5P4K alpha inh, Pol beta inh, Pol eta inh, WRN inhibitor)
O=C(Nc1cccc(C(F)(F)F)c1)c1ccc2snnc2c1	none (no result: PI5P4K alpha inh, WRN inhibitor)
Cc1ccc(NC(=O)CSCC(=O)Nc2ncc3c(n2)CC(c2ccco2)CC3=O)cc1 (stereo unspecified)	POLK inh inconclusive, Pol beta inh inconclusive, Pol eta inh inconclusive, POLI inh 28µM (no result: PI5P4K alpha inh)
CC1CCn2c(nc3cc(C(=O)NCCc4ccccc4)ccc32)C1 (stereo unspecified)	none (no result: PI5P4K alpha inh, WRN inhibitor)
COc1cccc(NC(=O)c2nnn(CC(=O)Nc3cc(C)cc(C)c3)c2N)c1	Pol beta inh 89.1µM, POLI inh inconclusive
C/C(=N/NC(=O)CNC(=O)c1ccc2c(c1)OCO2)c1ccc2c(c1)CCCC2	none
Cc1ccc(-c2nc(CNC(=O)NC3CCCCC3)c(C)o2)cc1	none (no result: PI5P4K alpha inh, WRN inhibitor)
COCc1cc(=O)c2ccccc2o1	none (no result: Pol beta inh)
Cc1ccc(NC(=O)C2CCN(S(=O)(=O)c3ccc4c(c3)C(C)(C)C(=O)N4C)CC2)c(C)c1	none
COc1ccccc1/C=C1\SC(=S)N(NS(=O)(=O)c2ccc(C)cc2)C1=O	PI5P4K alpha inh inconclusive, Pol beta inh inconclusive, Pol eta inh 89µM, POLI inh inconclusive
CC(=C\c1ccccc1)/C=C1/SC(=S)N(CCCC(=O)O)C1=O	Pol eta inh 25µM, WRN inhibitor 50µM, POLI inh 25µM
Cc1coc2c1C(=O)C(=O)c1c-2ccc2c(C)cccc12	POLK inh 79.4µM, PI5P4K alpha inh -56.1, Pol beta inh 20µM, Pol eta inh 28.2µM, POLI inh inconclusive
O=C(CSc1nnc(-c2ccncc2)n1-c1ccccc1)Nc1ccc(C(=O)O)cc1	PI5P4K alpha inh inconclusive
CC(C)(C)n1ncc2c(=O)n(Cc3ccc(C(F)(F)F)cc3)cnc21	none (no result: PI5P4K alpha inh, Pol beta inh, Pol eta inh, WRN inhibitor)
CC(=O)c1ccc(OCc2cn(CC(=O)c3ccc(O)cc3)nn2)c(C)c1	none (no result: POLK inh, Pol beta inh, POLI inh)
Oc1ccccc1C1C=C(c2ccc3c(c2)OCO3)NC(c2ccc(F)c(Br)c2)N1 (stereo unspecified)	POLI inh inconclusive (no result: PI5P4K alpha inh, Pol beta inh, Pol eta inh, WRN inhibitor)
Cc1cc(/C=C(\C#N)C(=O)O)c(C)n1CC1CCCO1 (stereo unspecified)	PI5P4K alpha inh -72
O=C(CCN1C(=O)c2cccc3cccc(c23)C1=O)NCc1ccco1	Pol beta inh inconclusive, POLI inh inconclusive
CC(NC(=O)COC(=O)c1ccc([N+](=O)[O-])o1)c1ccccc1 (stereo unspecified)	Pol eta inh 89µM, POLI inh inconclusive (no result: Pol beta inh)
O=C1N=C(N2CCN(c3ccccc3)CC2)S/C1=C\c1ccco1	PI5P4K alpha inh inconclusive, Pol beta inh 12.6µM, Pol eta inh inconclusive, POLI inh 44.7µM
CC(Nc1cccc2ccccc12)C(=O)N/N=C/c1ccc([N+](=O)[O-])cc1 (stereo unspecified)	none
N#CC1=C2SCN(Cc3ccco3)CN2C(=O)CC1c1ccc(Cl)cc1 (stereo unspecified)	PI5P4K alpha inh inconclusive
COc1ccccc1N1CCN(C(=O)C(C)CS(=O)(=O)c2ccc3c(c2)NC(=O)CS3)CC1 (stereo unspecified)	Pol beta inh 8.91µM
Cc1nnc(N/N=C/c2cc([N+](=O)[O-])c(N3CCC(C)CC3)cc2N2CCC(C)CC2)n1N	POLI inh 4µM (no result: PI5P4K alpha inh)
COc1c(Cl)cc(C(=O)NN)cc1Cl	none
